Reference: PubChem BioAssay (Tox21)
Inconclusive results are not listed. Where a call stands in place of a potency, no number is given. Calls of active or inactive are those of the source. Unless noted, calls follow the shape of the dose curve; as a rule, active = well fitted curve in the direction sought with a large enough effect in the repeat runs; inconclusive = weak or mixed curves; inactive = no such curve, though single readings can be large; an effect the other way counts as inactive or inconclusive.

Tests used:
[1] = qHTS assay to identify small molecule antagonists of the estrogen receptor alpha (ER-alpha) signaling pathway using the BG1 cell line in the presence of 0.1 nM 17-beta-estradiol - cell viability counter screen (AID 1259241); also: nearly all actives have a fitted effect of over 40% in size
Summary of the method: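 VM7Luc4E2, 4,000 cells/well, phenol red-free medium + 10% charcoal-stripped FBS; 24 hr plating; cpd + 0.1 nM E2 final, 22 hr 37C/5% CO2; CellTiter-Fluor 30 min, fluorescence.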

[2] = qHTS assay to identify small molecule antagonists of the androgen receptor (AR) signaling pathway using the MDA cell line in the presence of 0.5 nM R1881 - cell viability counter screen (AID 1259242); also: nearly all actives have a fitted effect of over 45% in size
Summary of the method: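 Cells seeded at 3,000/well and allowed 5 hr at 37C, 0% CO2 before compound transfer and R1881 (0.5 nM final) addition; 16 hr later, live-cell protease fluorescence indicated cytotoxicity.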

[3] = target: Estrogen receptor (Homo sapiens) (UniProt P03372); experiment: qHTS assay to identify small molecule antagonists of the estrogen receptor alpha (ER-alpha) signaling pathway using the BG1 cell line in the presence of 0.1 nM 17-beta-estradiol (AID 1259244); also: nearly all actives have a fitted effect of over 50% in size
Sequence of Estrogen receptor (Homo sapiens) (P03372 whole entry, looked up): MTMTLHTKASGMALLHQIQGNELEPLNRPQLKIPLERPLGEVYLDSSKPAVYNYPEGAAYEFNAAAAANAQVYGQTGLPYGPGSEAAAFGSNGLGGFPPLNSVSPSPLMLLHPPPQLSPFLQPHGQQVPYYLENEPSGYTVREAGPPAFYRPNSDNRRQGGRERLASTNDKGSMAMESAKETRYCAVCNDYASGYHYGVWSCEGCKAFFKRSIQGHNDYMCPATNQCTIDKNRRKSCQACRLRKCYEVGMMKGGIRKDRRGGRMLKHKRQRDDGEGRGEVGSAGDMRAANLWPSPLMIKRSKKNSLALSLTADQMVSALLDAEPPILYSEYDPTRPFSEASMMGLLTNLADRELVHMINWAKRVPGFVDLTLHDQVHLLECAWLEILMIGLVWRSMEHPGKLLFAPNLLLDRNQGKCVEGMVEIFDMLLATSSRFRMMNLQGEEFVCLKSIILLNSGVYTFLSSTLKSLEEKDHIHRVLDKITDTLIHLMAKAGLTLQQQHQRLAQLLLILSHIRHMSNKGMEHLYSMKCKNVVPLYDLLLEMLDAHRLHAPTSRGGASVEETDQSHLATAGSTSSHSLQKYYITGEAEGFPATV
Summary of the method: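 Luciferase signal from VM7Luc4E2 ERE-reporter cells, co-dosed with test compound and 0.1 nM final 17beta-estradiol for 22 h, read with ONE-Glo.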

[4] = qHTS assay to identify small molecule HDAC inhibitors (AID 1259364); also: potency is read from the fitted curve at half-maximal effect;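 also: wild-type HCT-116 cells with endogenous class I/II HDAC activity; nearly all actives have a fitted effect of over 45% in size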
Summary of the method: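 HCT-116 wt cells, 1,500/well, overnight attach. Compounds (DMSO) 2 h, 37 °C. HDAC-Glo I/II, 30 min RT. Luminescence.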

[5] = qHTS assay to identify small molecule HDAC inhibitors - cell viability counter screen (AID 1259365); also: series mostly up to about 92 µM; nearly all actives have a fitted effect of over 50% in size
Summary of the method: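 Luminescence from CellTiter-Glo, developed 30min at room temperature, reports viability of wild-type HCT-116 cells treated 2hr with compounds at 37 C and 5% CO2 after overnight plating.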

[6] = qHTS assay to identify small molecule agonists of the sonic hedgehog signaling (Shh) pathway - cell viability counter screen (AID 1259366); also: nearly all actives have a fitted effect of over 50% in size; also: potency is read from the fitted curve at half-maximal effect
Summary of the method: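 Cytotoxicity counter screen run in the same wells as the Shh reporter assay. NIH/3T3 cells carrying a Gli1 response element–driven luciferase were treated with DMSO-dissolved compounds for 24hr, and live-cell protease activity was measured with CellTiter-Fluor.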

[7] = qHTS assay to identify small molecule antagonists of the sonic hedgehog signaling (Shh) pathway - cell viability counter screen (AID 1259367); also: nearly all actives have a fitted effect of over 55% in size; also: potency is read from the fitted curve at half-maximal effect
Summary of the method: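 Cytotoxicity was assessed in parallel with Shh reporter activity by measuring live-cell protease fluorescence (CellTiter-Fluor) in NIH/3T3 cells stably carrying Gli1-Luc, treated with compound under conditioned medium stimulation for 23 hr plus 1 hr reagent incubation.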

[8] = qHTS assay to identify small molecule agonists of the sonic hedgehog signaling (Shh) pathway (AID 1259368; calls by dose curve;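 also: NIH/3T3-derived 3T3Gli1-Luc cells carrying a stable Gli1-driven firefly luciferase reporter; series mostly up to about 92 µM; nearly all actives have a fitted effect of over 15% in size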)
Summary of the method: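 Following a 24 hr incubation with DMSO-dissolved compounds at 37 C, 5% CO2, Gli1-Luc NIH/3T3-derived cells received luciferase reagent for 30 min at room temperature prior to luminescence measurement.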

[9] = target: Estrogen receptor beta (Homo sapiens) (UniProt Q92731); experiment: qHTS assay to identify small molecule agonists of the estrogen receptor beta (ER-beta) signaling pathway (AID 1259377; active = well fitted activation curve with a large enough effect in the signal ratio in the repeat runs, not every such curve was filed as active; the % refers to the signal ratio; also: potency is read from the fitted curve at half-maximal effect)
Sequence of Estrogen receptor beta (Homo sapiens) (Q92731 whole entry, looked up): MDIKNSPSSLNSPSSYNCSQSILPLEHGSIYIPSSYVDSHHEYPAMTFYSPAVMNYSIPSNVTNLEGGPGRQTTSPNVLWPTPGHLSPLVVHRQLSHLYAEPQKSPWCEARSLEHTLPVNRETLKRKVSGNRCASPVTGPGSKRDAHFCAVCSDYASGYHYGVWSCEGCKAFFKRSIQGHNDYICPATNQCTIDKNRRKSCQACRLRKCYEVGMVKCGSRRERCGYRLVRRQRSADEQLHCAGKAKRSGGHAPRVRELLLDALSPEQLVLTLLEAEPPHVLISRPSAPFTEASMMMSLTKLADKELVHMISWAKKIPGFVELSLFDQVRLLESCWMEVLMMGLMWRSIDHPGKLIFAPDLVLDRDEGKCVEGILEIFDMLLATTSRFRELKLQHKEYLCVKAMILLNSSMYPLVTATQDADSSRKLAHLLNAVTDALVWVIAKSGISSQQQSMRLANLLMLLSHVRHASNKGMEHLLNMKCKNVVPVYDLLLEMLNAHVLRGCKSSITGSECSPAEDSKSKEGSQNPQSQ
Summary of the method: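 HEK293T ER-beta-UAS-bla; 2% charcoal-stripped FBS; cells pre-incubated 6 hr, compound 16 hr, 37C/5% CO2; LiveBLAzer B/G FRET substrate 2 h RT; fluorescence intensity read.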

[10] = target: Estrogen receptor beta (Homo sapiens) (UniProt Q92731); experiment: qHTS assay to identify small molecule antagonists of the estrogen receptor beta (ER-beta) signaling pathway (AID 1259378; active = well fitted inhibition curve with a large enough effect in the signal ratio in the repeat runs, not every such curve was filed as active; the % refers to the signal ratio; also: potency is read from the fitted curve at half-maximal effect)
Summary of the method: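 ER-beta-UAS-bla HEK293T (GripTite) cells in 2% charcoal-stripped FBS medium were preincubated 6 hr at 37C, dosed with compound, then stimulated with 1 nM E2 (final) for 16 hr; beta-lactamase reporter read by B/G FRET fluorescence after 2 hr substrate loading.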

[11] = qHTS assay to identify small molecule agonists of the androgen receptor (AR) signaling pathway in the presence of an antagonist - cell viability counter screen (AID 1259379);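 also: MDA-kb2 human breast cancer cells carrying an MMTV luciferase reporter; series mostly up to about 92 µM; nearly all actives have a fitted effect of over 25% in size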
Summary of the method: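 Each compound was tested at 15 concentrations on MDA-kb2 cells in the presence of 3.0uM nilutamide. Viability was measured by CellTiter-Fluor fluorescence after a 16 hr incubation at 37C in a CO2-free atmosphere.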

[12] = qHTS assay to identify small molecule agonists of the estrogen receptor beta (ER-beta) signaling pathway - cell viability counter screen (AID 1259380); also: nearly all actives have a fitted effect of over 30% in size; also: potency is read from the fitted curve at half-maximal effect
Summary of the method: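 Compounds dissolved in DMSO were pin-transferred onto ER-beta-UAS-bla HEK293T cells that had settled 6 hr, and exposure ran 16 hr at 37C. Following the reporter read, CellTiter-Glo luminescence after 30 min at room temperature indicated cytotoxicity.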

[13] = qHTS assay to identify small molecule antagonists of the estrogen receptor beta (ER-beta) signaling pathway - cell viability counter screen (AID 1259382); also: series mostly up to about 92 µM; nearly all actives have a fitted effect of over 55% in size
Summary of the method: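 CellTiter-Glo ATP luminescence measured after the LiveBLAzer read in the same wells; ER-beta-UAS-bla HEK293T cells, 16 hr compound treatment with 1nM 17-beta-estradiol agonist at 37C, 5% CO2.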

[14] = target: Estrogen receptor (Homo sapiens) (UniProt P03372); experiment: qHTS assay to identify small molecule agonists of the estrogen receptor alpha (ER-alpha) signaling pathway in the presence of an antagonist (AID 1259383; calls by dose curve; also: nearly all actives have a fitted effect of over 15% in size; also: potency is read from the fitted curve at half-maximal effect; as to activation: top concentration of the series differs between compounds)
Summary of the method: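 Luminescent ERE-luciferase reporter, VM7Luc4E2 cells (endogenous ER-alpha); 10.0nM ICI-182,780 final; 15-point compound titration; 22hr at 37C; ONE-Glo, 30min RT.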

[15] = qHTS assay to identify small molecule agonists or antagonists of the thyroid stimulating hormone receptor (TSHR) signaling pathway - wild type cell line counter screen (AID 1259384; calls by dose curve)
Summary of the method: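 Wild-type HEK293 cells were plated 18 h at 37 C/5% CO2, pin-dosed with compound plus Ro20-1724 medium, held 30 min at room temperature, then given cAMP-d2 and anti-cAMP-cryptate; fluorescence was read after 1 h. Fifteen concentrations, triplicate.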

[16] = target: Thyrotropin receptor (Homo sapiens) (UniProt P16473); experiment: qHTS assay to identify small molecule antagonists of the thyroid stimulating hormone receptor (TSHR) signaling pathway (AID 1259385; calls by dose curve; also: nearly all actives have a fitted effect of over 20% in size)
Sequence of Thyrotropin receptor (Homo sapiens) (P16473 whole entry, looked up): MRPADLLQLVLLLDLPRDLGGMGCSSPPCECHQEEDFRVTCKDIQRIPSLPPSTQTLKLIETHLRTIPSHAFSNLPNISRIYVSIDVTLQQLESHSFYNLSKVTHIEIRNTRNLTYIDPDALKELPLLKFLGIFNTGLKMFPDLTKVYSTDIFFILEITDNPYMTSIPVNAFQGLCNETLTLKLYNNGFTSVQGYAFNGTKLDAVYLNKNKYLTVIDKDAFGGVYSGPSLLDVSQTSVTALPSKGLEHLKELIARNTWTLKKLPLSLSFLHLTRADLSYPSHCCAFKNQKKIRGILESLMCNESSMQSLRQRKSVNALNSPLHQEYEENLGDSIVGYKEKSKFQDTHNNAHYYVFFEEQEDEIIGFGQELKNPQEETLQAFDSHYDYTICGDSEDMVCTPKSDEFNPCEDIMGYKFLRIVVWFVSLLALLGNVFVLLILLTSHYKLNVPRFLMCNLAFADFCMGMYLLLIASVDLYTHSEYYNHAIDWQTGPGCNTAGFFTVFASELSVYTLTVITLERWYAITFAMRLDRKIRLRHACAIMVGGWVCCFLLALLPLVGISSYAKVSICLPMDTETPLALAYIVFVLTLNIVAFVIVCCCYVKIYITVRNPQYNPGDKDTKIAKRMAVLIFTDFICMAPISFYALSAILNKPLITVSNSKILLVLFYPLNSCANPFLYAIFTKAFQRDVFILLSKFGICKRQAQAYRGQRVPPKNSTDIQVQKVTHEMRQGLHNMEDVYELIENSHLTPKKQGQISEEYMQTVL
Summary of the method: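 TSHR-HEK293 cells were plated and held 18 h at 37C/5% CO2, then given compound plus Ro20-1724 and stimulated with TSH at 1.5 ng/mL final. After 30 min at room temperature, cAMP was detected with cAMP-d2/anti-cAMP-cryptate (1 h) by fluorescence.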

[17] = qHTS assay to identify small molecule antagonists of the sonic hedgehog signaling (Shh) pathway (AID 1259369; calls by dose curve; also: nearly all actives have a fitted effect of over 45% in size; also: potency is read from the fitted curve at half-maximal effect)
Summary of the method: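 Read-out is luminescence from a firefly luciferase gene controlled by the Gli1 response element, in 3T3Gli1-Luc cells pre-incubated 4hr then exposed to compounds and conditioned medium for 24hr.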

[18] = qHTS assay to identify small molecule phospholipidosis (PLD) inducers (AID 1259344; active = well fitted curve in the direction sought with a large enough effect; an effect the other way counts as inactive or inconclusive)
Summary of the method: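 Cells (HepG2, 900 per well) attach for 4 h, receive LipidTOX Red and compound together, incubate 24 h at 37 C, are fixed 30 min with paraformaldehyde/Hoechst, then imaged at one site per well.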

[19] = target: Androgen receptor (Homo sapiens) (UniProt P10275); experiment: qHTS assay to identify small molecule agonists of the androgen receptor (AR) signaling pathway in the presence of an antagonist (AID 1259381; calls by dose curve; also: nearly all actives have a fitted effect of over 15% in size)
Sequence of Androgen receptor (Homo sapiens) (P10275 whole entry, looked up): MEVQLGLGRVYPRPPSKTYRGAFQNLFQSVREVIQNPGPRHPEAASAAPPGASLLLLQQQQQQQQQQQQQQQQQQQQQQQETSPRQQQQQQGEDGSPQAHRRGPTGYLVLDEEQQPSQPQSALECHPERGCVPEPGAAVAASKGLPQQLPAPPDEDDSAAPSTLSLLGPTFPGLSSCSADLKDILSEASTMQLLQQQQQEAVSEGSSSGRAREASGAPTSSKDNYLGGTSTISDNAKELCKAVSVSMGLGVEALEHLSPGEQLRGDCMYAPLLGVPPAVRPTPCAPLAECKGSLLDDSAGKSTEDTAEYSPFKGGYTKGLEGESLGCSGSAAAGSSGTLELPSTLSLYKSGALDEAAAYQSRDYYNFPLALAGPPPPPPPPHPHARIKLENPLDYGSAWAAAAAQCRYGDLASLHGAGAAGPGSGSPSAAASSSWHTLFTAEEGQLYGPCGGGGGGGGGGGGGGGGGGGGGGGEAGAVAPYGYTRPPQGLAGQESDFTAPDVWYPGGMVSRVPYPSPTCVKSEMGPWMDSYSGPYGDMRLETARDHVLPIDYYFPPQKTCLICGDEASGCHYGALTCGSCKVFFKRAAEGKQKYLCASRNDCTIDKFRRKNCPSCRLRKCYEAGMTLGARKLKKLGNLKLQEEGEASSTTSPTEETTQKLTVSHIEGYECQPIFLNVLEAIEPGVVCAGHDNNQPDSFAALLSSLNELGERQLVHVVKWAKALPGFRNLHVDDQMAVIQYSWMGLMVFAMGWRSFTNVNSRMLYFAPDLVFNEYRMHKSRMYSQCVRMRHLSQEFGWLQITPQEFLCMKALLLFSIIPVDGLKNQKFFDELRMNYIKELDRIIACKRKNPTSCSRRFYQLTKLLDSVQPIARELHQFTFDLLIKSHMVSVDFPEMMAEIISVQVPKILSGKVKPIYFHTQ
Summary of the method: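 Plated MDA-kb2 cells (3,000/well) were pre-incubated 5hr, given nilutamide (3.0uM final) or buffer, then dosed with compounds in DMSO at 15 concentrations. Luciferase activity was quantified by luminescence after 16hr at 37C.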

SMILES | Potency [1] | Potency [2] | Potency [3] | Potency [4] | outcome [5] | Potency [6] | Potency [7] | outcome [8] | Potency [9] | Potency [10] | Potency [11] | Potency [12] | Potency [13] | Potency [14] | Potency [15] | Potency [16] | Potency [17] | Potency [18] | Potency [19]
CC/C(=C\C(=N/O)C(N)=O)C(C)[N+](=O)[O-] (configuration not stated) | inactive | inactive | inactive | inactive | inactive | inactive | inactive | inactive | inactive | inactive | inactive | inactive | inactive | inactive | inactive | inactive |  |  | 
CC(CN)CCCN (configuration not stated) | inactive | inactive | inactive | inactive | inactive | inactive | inactive | inactive | inactive | inactive | inactive | inactive | inactive | inactive | inactive | inactive |  |  | 
O=C1c2cccc(O)c2C(=O)c2c(O)cc(CO)cc21 | inactive | inactive | inactive | inactive | inactive | inactive | inactive | inactive |  |  |  |  | inactive | inactive | inactive |  | inactive |  | 
CCCC(=O)OCC | inactive | inactive | inactive | inactive | inactive |  | inactive | inactive | inactive | inactive | inactive |  | inactive | inactive | inactive | inactive | 68.6 µM (active) |  | 
O=c1c2ccccc2nnn1CCl | inactive | inactive | inactive | inactive | inactive |  | inactive | inactive | inactive | inactive | inactive |  | inactive | inactive | inactive | inactive | inactive |  | 
C=CC(=O)OCC(C)OCC(C)OCC(C)OC(=O)C=C (configuration not stated) | inactive | inactive | inactive | inactive |  | 24.3 µM (active) | 48.6 µM (active) | inactive | inactive | 61.1 µM (active) |  |  | inactive |  |  |  | 9.69 µM (active) |  | 
O=C1CCCCCO1 | inactive | inactive | inactive | inactive | inactive | inactive |  | inactive | inactive | inactive | inactive | inactive | inactive | inactive | inactive |  | inactive |  | 
CCCCCCCCN(C)C | inactive | inactive | inactive | inactive |  | inactive | inactive | inactive |  |  | inactive | inactive | inactive | inactive | inactive | inactive | inactive |  | 
C#CCOC(=O)[C@@H](C)Oc1ccc(Oc2ncc(Cl)cc2F)cc1 | inactive | inactive | inactive | inactive | inactive | inactive | inactive | inactive | inactive |  | inactive |  | inactive | inactive | inactive | inactive | inactive |  | 
CCCCCOC(=O)COc1cc(N2C(=O)C3=C(CCCC3)C2=O)c(F)cc1Cl | inactive | inactive | inactive | inactive | inactive |  | inactive | inactive | inactive | inactive | inactive |  | inactive | inactive |  | inactive | inactive |  | 
Oc1ccc(Sc2ccc(O)cc2)cc1 | inactive | inactive | inactive | inactive | inactive | inactive | inactive | inactive | 6.42 µM (active) |  | inactive |  | inactive | 14.4 µM (active) | inactive |  | 20.3 µM (active) |  | 
CCCCCOC(=O)c1ccc(O)cc1 | inactive | inactive | inactive | 24.6 µM (active) | inactive | inactive |  | inactive |  | 24.6 µM (active) | inactive | 55.1 µM (active) | inactive | 31 µM (active) | inactive | inactive | 39 µM (active) |  | 
O=C(O)C(c1ccc(Cl)cc1)c1ccc(Cl)cc1 | inactive | inactive | inactive | inactive | inactive | inactive |  | inactive | inactive | inactive | inactive | 61.1 µM (active) |  | inactive | inactive | inactive | inactive |  | 
O=S(=O)(O)c1ccc(O)c2ncccc12 | inactive | inactive | inactive | inactive | inactive | inactive | inactive | inactive |  |  | inactive | inactive | inactive |  | inactive | inactive | inactive |  | 
CC(=O)/C(C)=C/C1C(C)=CCCC1(C)C (configuration not stated) | inactive | inactive | inactive | inactive | inactive | inactive | inactive | inactive |  |  | inactive |  | inactive | inactive | inactive |  | inactive |  | 
CC(C)NCC(O)COc1ccc(CC(N)=O)cc1 (configuration not stated) | inactive | inactive | inactive | inactive | inactive | inactive | inactive | inactive |  |  | inactive | inactive | inactive | inactive | inactive | inactive | inactive |  | 
O=c1[nH]cnc2ccccc12 | inactive | inactive | inactive | inactive |  | inactive | inactive | inactive | inactive |  | inactive | inactive | inactive | inactive | inactive | inactive | inactive |  | 
Cc1ccc2c(ccc3ccccc32)c1 | inactive | inactive | inactive | inactive | inactive | inactive | inactive | inactive | inactive |  | inactive |  | inactive | inactive | inactive |  | inactive |  | 
CN1CCC[C@@H]1c1cccnc1 | inactive | inactive |  | inactive | inactive |  | inactive | inactive |  |  | inactive | inactive | inactive |  |  |  | inactive | inactive | 
COc1ccccc1OC(=O)Oc1ccccc1OC | inactive | inactive |  | inactive | inactive | inactive | inactive | inactive |  | inactive | inactive | 23.7 µM (active) |  |  | inactive | inactive | inactive | inactive | inactive
CNS(=O)(=O)Cc1ccc2[nH]cc(CCN(C)C)c2c1 | inactive | inactive |  | inactive | inactive | inactive | inactive | inactive | inactive | inactive | inactive |  | inactive |  |  |  | inactive | inactive | 
